# Assay results taken from PubChem BioAssay (Tox21).
# Some structures have more than one record in an assay (separate samples or runs), and their calls can disagree. Activity calls are given as the source filed them. Entries that show only a call come without a potency. Calls follow the shape of the dose curve; as a rule, active = well fitted curve in the direction sought with a large enough effect in the signal ratio in the repeat runs (not every such curve was filed as active); inconclusive = weak or mixed curves, or effect the other way; inactive = no such curve, though single readings can be large or run the other way; the % refers to the signal ratio.
# Biological target: Estrogen receptor (Homo sapiens) (UniProt P03372)
# Sequence (P03372 whole entry, looked up): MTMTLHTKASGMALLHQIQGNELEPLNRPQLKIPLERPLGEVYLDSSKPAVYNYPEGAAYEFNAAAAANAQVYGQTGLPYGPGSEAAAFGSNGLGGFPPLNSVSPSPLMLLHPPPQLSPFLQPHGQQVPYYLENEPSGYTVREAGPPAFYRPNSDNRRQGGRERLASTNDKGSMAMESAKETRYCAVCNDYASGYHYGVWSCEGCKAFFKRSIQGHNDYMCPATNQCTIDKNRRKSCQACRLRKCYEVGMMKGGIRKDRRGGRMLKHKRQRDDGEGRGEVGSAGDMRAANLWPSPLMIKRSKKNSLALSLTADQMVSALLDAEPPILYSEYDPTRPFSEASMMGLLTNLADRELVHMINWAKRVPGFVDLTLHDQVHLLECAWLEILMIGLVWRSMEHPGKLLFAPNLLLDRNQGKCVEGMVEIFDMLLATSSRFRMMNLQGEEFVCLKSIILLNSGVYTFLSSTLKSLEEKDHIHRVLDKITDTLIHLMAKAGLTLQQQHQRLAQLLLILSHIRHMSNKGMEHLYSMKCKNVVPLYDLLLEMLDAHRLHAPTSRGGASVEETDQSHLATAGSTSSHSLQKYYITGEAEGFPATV
# Test: qHTS assay to identify small molecule antagonists of the estrogen receptor alpha (ER-alpha) signaling pathway (AID 743069)
# Settings: HEK293 ER-alpha-UAS-bla, beta-lactamase ratio, antagonist mode; series mostly up to 69.4 µM; activity, negative = inhibition: at the top concentration
# Text: National Center for Advancing Translational Sciences [NCATS]
# NIH Chemical Genomics Center [NCGC]
# U.S. Environmental Protection Agency [EPA]
# National Institutes of Environmental Health Sciences [NIEHS]
# National Toxicology Program [NTP]
# U.S. Food and Drug Administration [FDA]
# Estrogen receptor (ER), a nuclear hormone receptor, plays an important role in development, metabolic homeostasis and reproduction. Two subtypes of ER, ER-alpha and ER-beta have similar expression patterns with some uniqueness in both types. Endocrine disrupting chemicals (EDCs) and their interactions with steroid hormone receptors like ER causes disruption of normal endocrine function. To identify the compounds that inhibit ER signaling, an ER-alpha-UAS-bla GripTiteTM cell line (Invitrogen, Carlsbad, CA, USA) containing a beta-lactamase reporter gene under the control of an Upstream Activator Sequence (UAS) stably integrated into HEK293 cells was used to screen the Tox21 10K compound library.
# Tox21 Assay Protocol Summary:
# ER-alpha-bla cells were cultured in assay medium containing 2% charcoal stripped FBS overnight in the culture flasks before the assay was performed. The cells were dispensed at 5,000 cells/5 uL of assay medium per well into black wall/clear-bottom 1536-well plates using a Multidrop Combi (ThermoFisher Scientific, Waltham, MA) dispenser. After the assay plates were incubated at a 37C and 5% CO2 for 4 hr, 23 nL of compounds dissolved in DMSO, positive controls or DMSO only was transferred to the assay plate by a Pintool station (Kalypsys, San Diego, CA), followed by addition of 1 uL of 17beta-estradiol in assay medium using a Flying Reagent Dispenser (Aurora Discovery, San Diego, CA). The plates were incubated at 37C and 5% CO2 for 18 hr. Then 1 uL of LiveBLAzerTM B/G FRET substrate was added using a Flying Reagent Dispenser, the plates were incubated at room temperature for 2 hours, and fluorescence intensity was measured by an Envision plate reader (PerkinElmer, Shelton, CT).
# Potency is read from the fitted curve at half-maximal effect.
SMILES,Potency,"activity, negative = inhibition"
Nc1cc([N+](=O)[O-])ccc1C(=O)O,inactive,–
CCOC(=O)C(C)Oc1ccc(Oc2cnc3cc(Cl)ccc3n2)cc1 (stereo not given),inactive,–
COc1ccc2nc(N)sc2c1,inactive,–
CCc1cccc2c3c([nH]c12)C(CC)(CC(=O)O)OCC3 (stereo not given),inactive,–
[O-]/[N+](=N\O)c1ccccc1,inactive,–
CNC[C@H](O)c1ccc(O)c(O)c1,inactive,–
c1ccc2c(c1)[nH]c1ccccc12,–,3.68% (inactive)
c1ccc2c(c1)ccc1cc3c(ccc4ccccc43)cc12,–,-6.54% (inactive)
CC(C)(C)c1cccc(C(C)(C)C)c1O,inactive,–
C1COCCN1,inactive,–
CC(C)=CCO,inactive,–
C=C1C[C@H]2[C@@H]3C=C(C)C4=CC(=O)CC[C@]4(C)[C@H]3CC[C@]2(C)[C@@]1(OC(C)=O)C(C)=O,–,-8.85% (inactive)
CC(=O)[C@@]1(O)CC[C@H]2[C@@H]3C[C@H](C)C4=CC(=O)C=C[C@]4(C)[C@@]3(F)[C@@H](O)C[C@@]21C,–,8.3% (inactive)
CCCCCC1C(=O)CCC1CC(=O)OC (stereo not given),inactive,–
CCO[Si](CCCNC(N)=O)(OCC)OCC,inactive,–
c1ccc2ncccc2c1,inactive,–
NCCN,inactive,–
CC(=O)Nc1ccc2c(c1)Cc1cc(NC(C)=O)ccc1-2,inactive,–
O=[Se](O)O,43.7 µM [inconclusive] (active) and inactive,–
OC[C@@H](O)[C@@H](O[C@@H]1O[C@H](CO)[C@H](O)[C@H](O)[C@H]1O)[C@H](O)[C@@H](O)CO,inactive,–

SMILES,Potency,"activity, negative = inhibition"
O=C(O)COCCN1CCN(C(c2ccccc2)c2ccc(Cl)cc2)CC1 (stereo not given),inactive,–
CCCCCCCCCCCCO,inactive,–
O=C(O)CCCC(=O)O,inactive,–
ClC/C=C/CCl,inactive,–
C1CN(SSN2CCOCC2)CCO1,inactive,–
Cc1ccc(C(C)(C)C)c(O)c1,inactive,–
CN(C)/N=N/c1nc[nH]c1C(N)=O,inactive,–
CCCCCCCC/C=C\CCCCCCCC(=O)O,–,-21.6% (inactive)
FC(F)(F)C(Cl)Br (stereo not given),inactive,–
C/C=C/C(=O)N(CC)c1ccccc1C,inactive,–
CC1(C)O[C@@H]2C[C@H]3[C@@H]4C[C@H](F)C5=CC(=O)C=C[C@]5(C)[C@@]4(F)[C@@H](O)C[C@]3(C)[C@]2(C(=O)CO)O1,–,13.7% (inactive)
CCC/C=C/C=O,inactive,–
Cc1ccc(S(=O)(=O)NCl)cc1,inactive,–
COC(=O)CC(=O)OC,inactive,–
NCCOCCO,inactive,–
O=C(O)c1cc(=O)[nH]c(=O)[nH]1,inactive,–
Cc1ccc([N+](=O)[O-])c(C)c1,inactive,–
Cc1ccc(/C(=C\CN2CCCC2)c2ccccn2)cc1,inactive,–
[Na+],inactive,–
CC1=CC(C)(C)Nc2ccccc21,inactive,–
